The record followed here is PubChem BioAssay (NCATS).

In assay [1] the target is Alpha-galactosidase (Coffea arabica) (UniProt Q42656). The experiment in a line: Counterscreen for Glucocerebrosidase Inhibitors: qHTS Assay for Coffee Bean alpha-Galactosidase at pH 4.5 (AID 957; active = well fitted curve in the direction sought with a large enough effect; an effect the other way counts as inactive or inconclusive;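 also: plate controls were enzyme alone for no effect and no enzyme for full effect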). A digest of the protocol:
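Enzyme is added first (2 nM final), then compounds titrated from 0.7 nM to 77 uM, then 80 uM 4-methylumbelliferyl alpha-D-galactopyranoside; after 20 min at room temperature a pH 10 NaOH/glycine stop precedes fluorescence reading at 365/440 nm.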
In general terms: A counterscreen serves to expose hits that act by an unwanted route or on another target.

Assay [2] has the same target. Description: Counterscreen for Glucocerebrosidase Inhibitors: qHTS Assay for Coffee Bean alpha-Galactosidase at pH 5.9 (AID 998; active = well fitted curve in the direction sought with a large enough effect; an effect the other way counts as inactive or inconclusive;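 also: plate controls were uninhibited enzyme for no effect and no-enzyme basal signal for full effect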). In short, it runs like this:
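Fluorogenic 4-MU substrate hydrolysis, 80 uM substrate and 2 nM coffee bean alpha-galactosidase, pH 5.9 citrate buffer, 20 min at room temperature, then NaOH/glycine stop. Titration 0.7 nM–77 uM, normalized to no-enzyme and enzyme controls, AC50 via Hill equation.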

Assay [3] in a line: Validation screen for inhibitors of Lassa infection (AID 463096). Also: % is scaled to controls: 0 for no effect and ±100 for the full control effect.
Assay [4] can be described thus: qHTS for Inhibitors of the Functional Ribonucleoprotein Complex (vRNP) of Lassa (LASV) Arenavirus: LASV Primary Screen - GLuc reporter signal (AID 1347082; calls by dose curve; tested in HEK293 reporter line; also: % is scaled to controls: 0 for no effect and ±100 for the full control effect; nearly all actives have a fitted effect of over 60% in size). (In general: Quantitative high-throughput screening tests each substance at several concentrations.)
A short description of assay [5]: qHTS for Inhibitors of the Functional Ribonucleoprotein Complex (vRNP) of Lassa (LASV) Arenavirus: Viability assay - alamar blue signal for LASV Primary Screen (AID 1347083; calls by dose curve; tested in HEK293 reporter line; also: % is scaled to controls: 0 for no effect and ±100 for the full control effect; nearly all actives have a fitted effect of over 80% in size).
Assay [6] can be described thus: qHTS for Inhibitors of the Functional Ribonucleoprotein Complex (vRNP) of Lymphocytic Choriomeningitis Arenaviruses (LCMV): Viability assay - alamar blue signal for LCMV Primary Screen (AID 1347085; calls by dose curve; tested in HEK293 reporter line; also: % is scaled to controls: 0 for no effect and ±100 for the full control effect; nearly all actives have a fitted effect of over 80% in size).
Assay [7] addresses Nucleoprotein (Lymphocytic choriomeningitis virus (strain Armstrong)) (UniProt P09992). Description: qHTS for Inhibitors of the Functional Ribonucleoprotein Complex (vRNP) of Lymphocytic Choriomeningitis Arenaviruses (LCMV): LCMV Primary Screen - GLuc reporter signal (AID 1347086). Also: % is scaled to controls: 0 for no effect and ±100 for the full control effect; nearly all actives have a fitted effect of over 70% in size.
A short description of assay [8]: Cytotoxicity counterscreen for inhibitors of SARS-CoV-2 cell entry (AID 1645845). Also: nearly all actives have a fitted effect of over 50% in size. In short, it runs like this: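 ATP-content luminescence (ATPLite 1step, 15 min RT) read after 48 h compound exposure of Expi293F cells stably expressing human ACE2; normalized to cells-only wells and media-only wells.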
Assay [9] is described as follows: Primary qHTS to identify inhibitors of SARS-CoV-2 cell entry (AID 1645846). Also: nearly all actives have a fitted effect of over 45% in size. As to conditions: activity change, negative = inhibition: at 57.1 µM (top of the series) unless noted. A digest of the protocol: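 Data are normalized to wells receiving SARS-CoV-2-S pseudoparticles and those given bald particles. Entry signal was luciferase luminescence in stable hACE2 Expi293F cells, 48 hr post-infection, after 1 hr compound pretreatment.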

Assay [10] concerns the target Cytochrome P450 3A4 (Homo sapiens) (UniProt P08684). The experiment in a line: qHTS Assay for Inhibitors and Substrates of Cytochrome P450 3A4 (AID 884; active = well fitted curve in the direction sought with a large enough effect; an effect the other way counts as inactive or inconclusive; also: potency is read from the fitted curve at half-maximal effect; nearly all actives have a fitted effect of over 50% in size). In short, it runs like this:
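Luminescent readout of luciferin produced by CYP3A4 (20 nM) dealkylation of Luciferin-PPXE, 25 uM (its KM). NADPH-driven reaction ran 60 min at RT after 10 min compound preincubation; data scaled to 57 uM ketoconazole as 100% inhibition.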

The target is the same in assay [11]. Description: qHTS Assay for Activators of Cytochrome P450 3A4 (AID 885; active = well fitted curve in the direction sought with a large enough effect; an effect the other way counts as inactive or inconclusive; also: nearly all actives have a fitted effect of over 65% in size). In short, it runs like this: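 Human CYP3A4 dealkylates Luciferin-PPXE to luciferin, which luciferase detection converts to light. Substrate was at its KM (25uM), buffer 200mM KPO4, reaction 60 min at RT.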
Assay [12] is described as follows: Inducers of the Endoplasmic Reticulum Stress Response (ERSR) in human glioma: Validation (AID 504836; active = well fitted curve in the direction sought with a large enough effect; an effect the other way counts as inactive or inconclusive; also: 0% is about no effect). In short, it runs like this: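 ERSR induction read as luciferase luminescence (Bright-Glo, 10 min at room temperature) in stably transfected human U87-MG glioma cells exposed to compounds for 16 h, using GRP78 as sensor.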
A short description of assay [13]: qHTS profiling of the MIPE4 collection as inhibitors of Plasmodium falciparum (3D7) proliferation (AID 743344; call rule not given here;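 also: scaled between DMSO vehicle wells and 0.29 µM artemisinin as full inhibition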). Conditions: P. falciparum 3D7 in erythrocytes, SYBR Green DNA fluorescence, 72 h; at 28.5 µM (top of the series) unless noted. In short, it runs like this: (§1)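 Parasite DNA was quantified by SYBR Green I fluorescence (ex 485, em 535 nm) after overnight lysis in saponin/Triton buffer at room temperature. Cultures at 0.3% parasitemia and 2.5% hematocrit were first exposed to compound for 72 h at 37 C; signals were normalised to artemisinin (0.29 uM) and vehicle wells.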

Assay [14] is described as follows: qHTS profiling of the MIPE4 collection as inhibitors of Plasmodium falciparum (DD2) proliferation (Rep 2) (AID 743346; call rule not given here). Conditions: P. falciparum Dd2 in erythrocytes, SYBR Green DNA, 72 h; at 28.5 µM (top of the series) unless noted. In short, it runs like this: as §1
Assay [15] concerns the target Nuclear receptor subfamily 1 group I member 3 (Homo sapiens) (UniProt Q14994). The experiment in a line: Primary qHTS for antagonist of constitutive androstane receptor (CAR) against the NCATS DSHEA and TCM libraries (AID 1794836; active = well fitted curve in the direction sought with a large enough effect; an effect the other way counts as inactive or inconclusive;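 also: HepG2 cells stably expressing hCAR with CYP2B6 luciferase reporter stimulated by CITCO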). In short, it runs like this:
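Antagonist mode: CAR reporter luminescence (ONE-Glo) in HepG2-CYP2B6-hCAR cells stimulated with 48 uM CITCO (final) over 24 h at 37 C, compounds titrated; viability read first by CellTiter-Fluor fluorescence.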

The target in assay [16] is Bile acid receptor (Homo sapiens) (UniProt Q96RI1). Description: qHTS assay for small molecule agonists of farnesoid X receptor signaling (AID 588527).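 Also: 0% = vehicle basal and 100% = reference agonist.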 As to conditions: HEK293T FXR-UAS-bla, beta-lactamase ratio, 16 h; activation: stronger effect = higher value. A digest of the protocol:
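FXR-UAS-bla HEK293T cells (10% dialyzed FBS) preincubated 5-7 h at 37 C, then compounds at up to 92 uM for 16 h at 37 C. CCF4 beta-lactamase read-out after 2 h RT. Normalized to chenodeoxycholic acid (100 uM) and DMSO; Hill fit gave EC50 and efficacy.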

Results filed as inconclusive are left out. Active and inactive are the calls of the source. Unless noted, calls follow the shape of the full dose curve.

Alpha-galactosidase (Coffea arabica), sequence (Q42656 whole entry, looked up): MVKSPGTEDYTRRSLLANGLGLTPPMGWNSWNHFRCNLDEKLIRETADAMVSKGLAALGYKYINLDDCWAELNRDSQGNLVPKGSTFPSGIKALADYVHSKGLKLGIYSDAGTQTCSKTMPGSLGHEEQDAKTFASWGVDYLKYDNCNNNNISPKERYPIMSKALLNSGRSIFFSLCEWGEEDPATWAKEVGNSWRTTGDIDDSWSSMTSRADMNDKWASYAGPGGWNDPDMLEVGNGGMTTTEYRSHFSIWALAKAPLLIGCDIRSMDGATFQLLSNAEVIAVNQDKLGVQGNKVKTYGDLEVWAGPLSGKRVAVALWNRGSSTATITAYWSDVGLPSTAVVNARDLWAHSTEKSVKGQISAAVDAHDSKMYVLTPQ
Nucleoprotein (Lymphocytic choriomeningitis virus (strain Armstrong)), sequence (P09992 whole entry, looked up): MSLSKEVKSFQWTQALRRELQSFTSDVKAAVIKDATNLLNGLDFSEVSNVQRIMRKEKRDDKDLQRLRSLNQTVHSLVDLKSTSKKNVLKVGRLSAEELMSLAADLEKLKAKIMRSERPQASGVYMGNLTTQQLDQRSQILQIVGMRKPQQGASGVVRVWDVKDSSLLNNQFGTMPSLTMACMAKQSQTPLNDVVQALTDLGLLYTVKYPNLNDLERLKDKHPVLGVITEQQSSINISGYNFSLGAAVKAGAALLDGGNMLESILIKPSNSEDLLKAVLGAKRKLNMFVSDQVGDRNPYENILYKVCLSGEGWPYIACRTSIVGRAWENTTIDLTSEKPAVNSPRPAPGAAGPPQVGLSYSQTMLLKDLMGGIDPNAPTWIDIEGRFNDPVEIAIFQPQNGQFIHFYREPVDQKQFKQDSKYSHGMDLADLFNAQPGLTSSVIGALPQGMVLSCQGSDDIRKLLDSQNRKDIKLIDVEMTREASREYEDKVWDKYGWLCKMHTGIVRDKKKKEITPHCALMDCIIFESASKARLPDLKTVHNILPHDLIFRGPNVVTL
Cytochrome P450 3A4 (Homo sapiens), sequence (P08684 whole entry, looked up): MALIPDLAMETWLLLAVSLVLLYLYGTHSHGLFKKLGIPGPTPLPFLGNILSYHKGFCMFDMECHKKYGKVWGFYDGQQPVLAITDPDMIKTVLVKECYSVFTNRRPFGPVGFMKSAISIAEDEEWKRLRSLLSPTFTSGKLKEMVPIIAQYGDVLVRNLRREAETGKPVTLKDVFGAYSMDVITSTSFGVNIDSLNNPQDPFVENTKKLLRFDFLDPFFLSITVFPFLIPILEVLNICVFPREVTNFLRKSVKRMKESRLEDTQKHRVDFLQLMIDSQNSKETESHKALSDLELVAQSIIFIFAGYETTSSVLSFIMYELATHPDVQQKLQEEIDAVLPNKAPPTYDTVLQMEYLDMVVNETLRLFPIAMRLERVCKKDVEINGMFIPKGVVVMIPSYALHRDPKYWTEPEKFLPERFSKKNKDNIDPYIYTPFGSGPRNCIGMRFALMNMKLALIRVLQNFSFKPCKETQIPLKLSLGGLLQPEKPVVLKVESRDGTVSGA
Nuclear receptor subfamily 1 group I member 3 (Homo sapiens), sequence (Q14994 whole entry, looked up): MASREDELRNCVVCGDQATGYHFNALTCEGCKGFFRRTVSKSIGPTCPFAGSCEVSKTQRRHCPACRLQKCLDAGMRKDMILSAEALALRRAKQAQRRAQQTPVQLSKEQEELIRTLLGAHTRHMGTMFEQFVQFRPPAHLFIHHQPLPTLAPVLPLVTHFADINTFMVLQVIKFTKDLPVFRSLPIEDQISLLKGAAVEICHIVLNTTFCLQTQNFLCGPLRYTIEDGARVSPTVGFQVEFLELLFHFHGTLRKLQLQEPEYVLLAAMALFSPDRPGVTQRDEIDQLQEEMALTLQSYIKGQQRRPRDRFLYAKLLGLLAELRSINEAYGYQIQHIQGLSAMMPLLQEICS
Bile acid receptor (Homo sapiens), sequence (Q96RI1 whole entry, looked up): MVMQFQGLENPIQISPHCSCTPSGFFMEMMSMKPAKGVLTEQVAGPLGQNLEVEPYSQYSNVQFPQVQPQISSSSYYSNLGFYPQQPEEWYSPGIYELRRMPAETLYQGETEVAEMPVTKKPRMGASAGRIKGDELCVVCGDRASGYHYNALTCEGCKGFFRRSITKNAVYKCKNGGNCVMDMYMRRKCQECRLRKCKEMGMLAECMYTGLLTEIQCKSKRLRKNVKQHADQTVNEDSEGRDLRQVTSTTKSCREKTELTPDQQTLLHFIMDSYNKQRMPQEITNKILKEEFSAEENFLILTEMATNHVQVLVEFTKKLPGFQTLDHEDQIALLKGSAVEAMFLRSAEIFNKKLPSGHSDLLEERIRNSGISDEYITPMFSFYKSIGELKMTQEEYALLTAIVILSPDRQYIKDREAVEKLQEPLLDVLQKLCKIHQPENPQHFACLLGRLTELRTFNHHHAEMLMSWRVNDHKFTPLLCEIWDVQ

Consider `C[C@H](Cc1ccc(O)c(O)c1)[C@@H](C)Cc1ccc(O)c(O)c1`, for which the call in [1] and in assay [2] was inactive. Further, the Potency entry in assay [3], in assay [4], in assay [5], in [6], in [7] and in assay [8] was “inactive” in each case.
Take `CCOC(=O)C1=C(N)Oc2ccc(Br)cc2C1C(C#N)C(=O)OCC` (centres undefined): the Potency result in assay [4], in assay [5], in assay [6], in assay [7] and in [8] was “inactive” throughout. Further, in [9], the activity change, negative = inhibition was -18.1%.
In the case of `N#CC1(c2ccc(NC(=O)c3cccnc3NCc3ccncc3)cc2)CCCC1`, the Potency result in assay [4], in assay [5], in assay [6], in [7], in assay [8] and in assay [9] was “inactive” in each case.
For `C#CCN(C)CC1=Cc2ccccc2Oc2ccccc21`, the Potency result in assay [4], in assay [5], in assay [6], in assay [7] and in [8] was “inactive” throughout. Further, the activity change, negative = inhibition in assay [9] came to 1.65%.
Regarding `O=C1Nc2ccc(I)cc2/C1=C/c1cc(Br)c(O)c(Br)c1`, in [10], the Potency was 5.01 µM (active). Further, the Potency result in assay [11], in [3], in [4], in assay [5], in [6] and in assay [7] was “inactive” each time. Moreover, in assay [8], the Potency entry is “inactive”. Besides, the compound was classed as inactive in assay [1], in assay [2] and in assay [12]. The activity change, negative = inhibition in [9] is -7.81%.
Compound `C=C(C)[C@@H]1CC[C@]2(C(=O)O)CC[C@]3(C)[C@H](CC[C@@H]4[C@@]5(C)CC[C@H](O)C(C)(C)[C@@H]5CC[C@]43C)[C@@H]12` returned a parasite growth, % of DMSO control in assay [13] of 60.5%. Moreover, the parasite growth, % of control (lower = inhibition) in assay [14] was found to be 97%. In addition, the Potency result in [4], in assay [5], in assay [6], in assay [7], in [8] and in assay [9] was “inactive” in each case. Besides, the Potency result in assay [15] was “inactive”.
Consider `CCC(C)N(C)C(=O)c1cc2ccccc2c(-c2ccccc2Cl)n1` (centres undefined), for which the Potency entry in assay [3], in assay [4], in assay [5], in [6], in [7] and in [8] was “inactive” throughout. In [12], the result was inactive. For the same compound, the activity change, negative = inhibition in assay [9] worked out at 4.18%.
On to `CC(Oc1ccc(O)cc1)(P(=O)(O)O)P(=O)(O)O`, for which the Potency entry in [4], in assay [5], in [6], in assay [7] and in assay [8] was “inactive” in each case. Further, the activity change, negative = inhibition in [9] is -6.64%.
Regarding `Clc1ccc2c(N3CCN(CCCN4CCN(c5ccnc6cc(Cl)ccc56)CC4)CC3)ccnc2c1`, the Potency result in [4], in assay [5], in assay [6], in [7] and in [8] was “inactive” throughout. In assay [9], the activity change, negative = inhibition was -11.2%.
On to `N#C/C(=C\c1ccc(O)c(O)c1)C(=O)NCc1ccccc1`, for which the compound was classed as inactive in assay [1], in [2] and in assay [12]. In addition, the Potency result in assay [3], in [4], in [5], in [6], in assay [7] and in assay [8] was “inactive” in each case.
Consider `CC(C)N(CCC(=O)c1ccc2ccccc2c1)Cc1ccccc1`, for which the compound was called inactive in assay [1], in assay [2] and in assay [12]. Moreover, the Potency entry in assay [4], in [5], in assay [6], in assay [7] and in assay [8] was “inactive” in each case.
As to `O=c1c(O)c(-c2ccc(O)cc2O)oc2cc(O)cc(O)c12`, the compound was called inactive in [1], in assay [2] and in assay [12]. Besides, the activation in assay [16] is -2.26% (inactive). In addition, the Potency entry in assay [4], in assay [5], in assay [6], in assay [7] and in assay [8] was “inactive” throughout. In addition, the activity change, negative = inhibition in assay [9] is 0.962%.
